Rows were chosen to be rich in hits. Some 0.87% of all compounds tested hit in one or more screens of this group.
TDP1 block: inhibitors of human tyrosyl-DNA phosphodiesterase TDP1; Q9NUW8; recombinant TDP1, AlphaScreen DNA substrate cleavage; 350,000 compounds, 0.28% hits; Potency, µM (highest dose often 130 µM), hits mostly inhibitors; AID 485290; note: nearly all actives have a fitted effect of over 40% in size
Target sequence (Q9NUW8 whole entry, looked up): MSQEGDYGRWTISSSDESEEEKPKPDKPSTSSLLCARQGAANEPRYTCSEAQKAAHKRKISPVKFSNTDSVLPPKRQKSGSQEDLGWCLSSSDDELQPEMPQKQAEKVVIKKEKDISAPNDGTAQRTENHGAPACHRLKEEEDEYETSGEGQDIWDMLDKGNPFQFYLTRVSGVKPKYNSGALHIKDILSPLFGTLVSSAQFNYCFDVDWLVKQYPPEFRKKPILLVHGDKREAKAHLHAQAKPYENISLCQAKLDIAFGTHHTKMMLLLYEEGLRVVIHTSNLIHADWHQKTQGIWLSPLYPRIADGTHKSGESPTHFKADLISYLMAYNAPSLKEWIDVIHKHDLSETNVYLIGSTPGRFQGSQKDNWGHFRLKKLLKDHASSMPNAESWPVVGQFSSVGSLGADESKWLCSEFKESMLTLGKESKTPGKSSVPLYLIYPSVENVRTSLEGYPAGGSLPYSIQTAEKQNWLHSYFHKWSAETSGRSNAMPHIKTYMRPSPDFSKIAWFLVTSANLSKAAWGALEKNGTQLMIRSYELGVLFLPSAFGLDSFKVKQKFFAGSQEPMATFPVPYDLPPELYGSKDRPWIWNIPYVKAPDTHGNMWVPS
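Enzyme-compound mixtures sat 15 min at room temperature, followed by a 5 min reaction with 15 nM final substrate and 10 min with AlphaScreen beads. Recombinant human Tdp1 was used at 1 nM final.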
APE1 inh: inhibitors of human APE1 endonuclease; P27695; recombinant APE1, TAMRA/BHQ-2 abasic DNA cleavage fluorescence; Potency, µM (highest dose often 65.8 µM), most hits filed as inhibitors; 350,000 compounds, 0.35% hits; note: nearly all actives have a fitted effect of over 55% in size
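Substrate: short duplex with […] THF abasic site, 5'-TAMRA and 3'-BHQ-2, 50 nM final. APE1 at 0.75 nM, preincubated 15 min RT with compound. Fluorescence increase from first to third read measured activity.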
RECQ1 helicase: RECQ1 (human) helicase inhibition | P46063 | RECQ1 DNA unwinding, red fluorescence kinetic read | Potency, µM (highest dose often 57.3 µM), hits mostly inhibitors | 240,000 compounds, 0.54% hits; note: nearly all actives have a fitted effect of over 30% in size
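RECQ1T1 50 nM; forked duplex (20 bp + 30-nt ss tails) 200 nM, ATP 2 mM final; pH 8.0, 2 mM MgCl2, 2.5 ug/ml poly(dI-dC); 15 min compound preincubation; discontinuous kinetic read over 2 h at RT.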
RGS4 inhibitor: blocks human RGS4-accelerated GTP hydrolysis; Transcreener GDP fluorescence polarization, RGS4-accelerated GTP hydrolysis; Potency, µM (top dose mostly 114 µM), most hits filed as inhibitors; 390,000 compounds, 0.039% hits; AID 504845; note: nearly all actives have a fitted effect of over 75% in size
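MLSMR compounds (23 nl, pin-transferred) preincubated 10 min at room temperature with a 500nM (2x) first reagent, then RGS4 at 900nM (2x) plus Transcreener GDP mix added; fluorescence polarization (620/688 nm) read before and after 90 min at 30 °C.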
BLM helicase inh: Bloom syndrome helicase (human) inhibition. Potency, µM (titrated, usually from 56.1 µM), most hits filed as inhibitors. AID 2528. recombinant BLM DNA unwinding, fluorescence dequenching. P54132. 350,000 compounds, 0.2% hits; note: nearly all actives have a fitted effect of over 35% in size
GCN5L2 inh: blocks human GCN5L2 histone acetyltransferase; GCN5L2 HAT assay, ThioGlo1 CoA-SH fluorescence; Potency, µM (titrated, usually from 58.9 µM), hits mostly inhibitors; 390,000 compounds, 0.21% hits; AID 504327
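Enzyme at 20nM final was mixed with library compounds for 15 min at room temperature. Peptide H3(1-25) at 75uM, acetyl-CoA at 70uM and ThioGlo1 at 50uM were then added. Plates were read immediately and after 20 min (Ex340nm/Em540nm).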
Of the large screens only hits and unclear results are named; the others gave an inactive call; ! = not confirmed by another sample. Calls come from the whole dose curve; as a rule, active = well fitted curve in the direction sought with a large enough effect; inconclusive = small, poorly fitted or top-dose-only effect, or another doubt; inactive = no such curve, though single readings can be large; an effect the other way counts as inactive or inconclusive.

CC(C)OCCCNC(=O)c1cc(S(=O)(=O)N2CCc3ccccc32)cn1C	GCN5L2 inh 0.79µM (no result: TDP1 block, RECQ1 helicase)
CN1C(=O)CC(N2CCC(C(N)=O)CC2)C1=O (stereo not drawn)	none
CC(/C=C/c1ccc(C)o1)=C\C(=O)O	RGS4 inhibitor inconclusive, GCN5L2 inh inconclusive
NC(=O)C1CCN(c2nc(-c3ccccc3)cs2)CC1	none (no result: TDP1 block, RECQ1 helicase, RGS4 inhibitor, BLM helicase inh, GCN5L2 inh)
O=C(Cc1cc(=O)oc2cc(O)ccc12)NC(Cc1ccc(Cl)cc1)C(=O)O (stereo not drawn)	GCN5L2 inh 28µM (no result: TDP1 block, RECQ1 helicase)
O=C(CN1C(=O)N/C(=C\c2cccn2-c2cccc(C(=O)O)c2)C1=O)Nc1ccccc1F	none (no result: APE1 inh, RECQ1 helicase, RGS4 inhibitor, BLM helicase inh, GCN5L2 inh)
COc1cccc(O)c1O	APE1 inh 2.5µM (no result: RGS4 inhibitor)
CC#CCN1c2ccccc2[C@]23C[C@@H](C(=O)OC)N(C(=O)CC(C)C)C2=NC(C(=O)OC)=C(C(=O)OC)[C@H]13	none (no result: RGS4 inhibitor, GCN5L2 inh)
Cc1ccc(NS(=O)(=O)c2ccc3c(c2)CCC(C)(C)O3)cc1C	none (no result: APE1 inh, RECQ1 helicase, RGS4 inhibitor, BLM helicase inh, GCN5L2 inh)
O=C(O)C1CC=CCC1C(=O)N1CCc2ccccc21 (stereo not drawn)	TDP1 block 22µM, APE1 inh inconclusive
CC[C@H](C)[C@H](NC(=O)[C@H](Cc1ccc(O)cc1)NC(=O)[C@@H](NC(=O)[C@H](CCCNC(=N)N)NC(=O)[C@@H](N)CC(=O)O)C(C)C)C(=O)N[C@@H](Cc1cnc[nH]1)C(=O)N1CCC[C@H]1C(=O)N[C@@H](Cc1ccccc1)C(=O)N[C@@H](Cc1cnc[nH]1)C(=O)N[C@@H](CC(C)C)C(=O)N[C@@H](CC(C)C)C(=O)N[C@H](C(=O)N[C@@H](Cc1ccc(O)cc1)C(=O)N[C@@H](CO)C(=O)O)C(C)C	none (no result: RGS4 inhibitor)
COc1ccc(-c2ccc3c(c2)c(-c2cccs2)c(-c2cc(OC)cc(OC)c2)n3C)cc1	GCN5L2 inh 20µM (no result: RECQ1 helicase, BLM helicase inh)
OCc1ccc(-c2nn(Cc3ccccc3)c3ccccc23)o1	RGS4 inhibitor 24µM! (no result: BLM helicase inh)
CC(=C/C(=O)O)/C=C/c1ccc(Cl)o1	TDP1 block 25µM
CC12CCC3C(CC3(C)C)C(C)(CCC1=O)O2 (stereo not drawn)	none (no result: RGS4 inhibitor)
O=C(CCC1CCCCC1)Nc1ccccc1-c1ccccc1	GCN5L2 inh 3.2µM (no result: TDP1 block)
Cc1cccc(NC(=O)CN(C)S(=O)(=O)c2cccc3nsnc23)c1C	none
O=C(O)[C@H]1O[C@@H](Oc2ccc3ccc(=O)oc3c2)[C@H](O)[C@@H](O)[C@@H]1O	none (no result: RGS4 inhibitor)
COc1ccc(/C(N)=N/OC(=O)Cc2ccc(C)cc2)cc1	none
CN=c1scc(C)n1/N=C/c1cc(Br)c(O)c(OC)c1	none
COc1c(O)c(O)cc2c1oc1c3cc(C)ccc3oc(=O)c21	APE1 inh inconclusive, RECQ1 helicase 8.9µM, BLM helicase inh inconclusive (no result: RGS4 inhibitor, GCN5L2 inh)
Cc1cc2c(nc1C)CCCN2C[C@H](C)O/N=C1/[C@H]2O[C@@H]2[C@@H](O)[C@H]2[C@H]1CCn1c(=O)n(-c3ccccc3)c(=O)n12	none (no result: RGS4 inhibitor, GCN5L2 inh)
O=C(O)CCCCCN1C(=O)/C(=C\c2ccc(-c3ccc(Cl)cc3)o2)SC1=S	TDP1 block 40µM, RGS4 inhibitor inconclusive
CC(C)C[C@H](NC(=O)c1nc[nH]c1C(=O)N[C@@H](CCCCNC(=O)OC(C)(C)C)C(=O)OC(C)(C)C)C(=O)OCc1ccccc1	none (no result: TDP1 block, RECQ1 helicase)
CCOC(=O)c1ccccc1NC(=O)COC(=O)CCC1CCCC1	TDP1 block 50µM (no result: RECQ1 helicase, BLM helicase inh)
COC(=O)C1CCN(C(=O)c2cc(-c3ccco3)nc3ccccc23)CC1	APE1 inh inconclusive, RGS4 inhibitor inconclusive, GCN5L2 inh 8.9µM (no result: TDP1 block, RECQ1 helicase, BLM helicase inh)
Cc1nc2ccc(C(=O)O)cc2c2c1CC(C)S2 (stereo not drawn)	TDP1 block 20µM, APE1 inh inconclusive
O=C(Cc1cc(=O)oc2cc(O)ccc12)NCC1CCC(C(=O)O)CC1 (stereo not drawn)	GCN5L2 inh 28µM
COc1ccc(/C=C/C(=O)CC(=O)/C=C/c2cccc(O)c2OC)cc1O	APE1 inh inconclusive
O=C(CSc1nc2sc3c(c2c(=O)n1-c1ccccc1)CCCC3)N/N=C/c1ccccc1C(=O)O	TDP1 block 22µM, APE1 inh 11µM, BLM helicase inh inconclusive (no result: RECQ1 helicase)
O=c1cc(-c2ccccc2)oc2cccc(O)c12	RGS4 inhibitor 8.4µM!
COc1ccc(CNc2nc(-c3ccc(N(C)C)cc3)nc3ccccc23)c(OC)c1	BLM helicase inh 28µM (no result: TDP1 block, RGS4 inhibitor)
CC(=O)c1ccccc1NC(=O)COC(=O)CCC1CCCC1	TDP1 block 79µM (no result: RECQ1 helicase, BLM helicase inh)
O=C1NN(c2ccc(F)c(Cl)c2)C(=O)/C1=C\c1cccc(OC(=O)c2cccs2)c1	RGS4 inhibitor inconclusive
c1ccc(-c2[nH]ncc2-c2ccnc3ccccc23)nc1	none (no result: RGS4 inhibitor)

Screening data: PubChem, National Center for Advancing Translational Sciences (NCATS)
